PubChem BioAssay
The source made the active and inactive calls.

Key:
[1] = test system: Plasmodium falciparum Sir2 (PF13_0152, Sir2A); test: pfSir2 binders on small-molecule microarrays, primary screen, biochemical, small-molecule microarray, 635 nm fluorescence (AID 1098); settings: small-molecule microarray binding, fluorescence 635 nm; higher = more signal;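 also: score merges spot fluorescence intensity with its signal-to-noise ratio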
[2] = small-molecule microarray binders of probe aDKK1, primary screen, biochemical, biotinylated probe, 635/667 nm fluorescence (AID 1099); settings: higher = more signal;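 also: score merges 667nm spot fluorescence with signal to noise across triplicate slides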
[3] = small-molecule microarray binders of probe aCHRDL2, primary screen, biochemical, biotinylated probe, 635/667 nm fluorescence (AID 1100); settings: higher = more signal
[4] = splicing luciferase reporter signal modulators, primary screen, spliceosome inhibition project, cell-based, HEK293, splice +/- reporter (AID 1101); settings: luminescence, 24 h, higher = more signal, called active from +8 up or from −8 down;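 also: HEK293 cells carrying a splicing-competent luciferase reporter gene; test concentration not given here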
[5] = target: Fibroblast growth factor 10 (Homo sapiens) (UniProt O15520); test: FGF10 binders on small-molecule microarrays, primary screen, biochemical, small-molecule microarray, 635 nm fluorescence (AID 1102); settings: FGF10 binding, fluorescence 635 nm, higher = more signal
Sequence of Fibroblast growth factor 10 (Homo sapiens) (O15520 whole entry, looked up): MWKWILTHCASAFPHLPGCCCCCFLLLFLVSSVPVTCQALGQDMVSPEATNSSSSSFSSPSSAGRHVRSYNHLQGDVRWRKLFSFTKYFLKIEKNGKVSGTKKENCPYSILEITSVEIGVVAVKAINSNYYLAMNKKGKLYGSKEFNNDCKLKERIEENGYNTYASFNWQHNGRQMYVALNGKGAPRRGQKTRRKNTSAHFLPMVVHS

[6] = test system: glycogen synthase kinase-3 (GSK3A per assay name; protocol says GSK3B); test: GSK3 binders on small-molecule microarrays, primary screen, biochemical, small-molecule microarray, 635 nm fluorescence, GSK3A (AID 1103); settings: small-molecule microarray binding, fluorescence 635 nm; higher = more signal; also: the record names both GSK3A and GSK3B
[7] = target: Epidermal growth factor receptor (Homo sapiens) (UniProt P00533); test: EGFR binders on small-molecule microarrays, primary screen, biochemical, small-molecule microarray, 635 nm fluorescence (AID 1104); settings: EGFR binding, higher = more signal;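 also: score merges 667 nm emission intensity with spot signal to noise over triplicate slides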
Sequence of Epidermal growth factor receptor (Homo sapiens) (P00533 whole entry, looked up): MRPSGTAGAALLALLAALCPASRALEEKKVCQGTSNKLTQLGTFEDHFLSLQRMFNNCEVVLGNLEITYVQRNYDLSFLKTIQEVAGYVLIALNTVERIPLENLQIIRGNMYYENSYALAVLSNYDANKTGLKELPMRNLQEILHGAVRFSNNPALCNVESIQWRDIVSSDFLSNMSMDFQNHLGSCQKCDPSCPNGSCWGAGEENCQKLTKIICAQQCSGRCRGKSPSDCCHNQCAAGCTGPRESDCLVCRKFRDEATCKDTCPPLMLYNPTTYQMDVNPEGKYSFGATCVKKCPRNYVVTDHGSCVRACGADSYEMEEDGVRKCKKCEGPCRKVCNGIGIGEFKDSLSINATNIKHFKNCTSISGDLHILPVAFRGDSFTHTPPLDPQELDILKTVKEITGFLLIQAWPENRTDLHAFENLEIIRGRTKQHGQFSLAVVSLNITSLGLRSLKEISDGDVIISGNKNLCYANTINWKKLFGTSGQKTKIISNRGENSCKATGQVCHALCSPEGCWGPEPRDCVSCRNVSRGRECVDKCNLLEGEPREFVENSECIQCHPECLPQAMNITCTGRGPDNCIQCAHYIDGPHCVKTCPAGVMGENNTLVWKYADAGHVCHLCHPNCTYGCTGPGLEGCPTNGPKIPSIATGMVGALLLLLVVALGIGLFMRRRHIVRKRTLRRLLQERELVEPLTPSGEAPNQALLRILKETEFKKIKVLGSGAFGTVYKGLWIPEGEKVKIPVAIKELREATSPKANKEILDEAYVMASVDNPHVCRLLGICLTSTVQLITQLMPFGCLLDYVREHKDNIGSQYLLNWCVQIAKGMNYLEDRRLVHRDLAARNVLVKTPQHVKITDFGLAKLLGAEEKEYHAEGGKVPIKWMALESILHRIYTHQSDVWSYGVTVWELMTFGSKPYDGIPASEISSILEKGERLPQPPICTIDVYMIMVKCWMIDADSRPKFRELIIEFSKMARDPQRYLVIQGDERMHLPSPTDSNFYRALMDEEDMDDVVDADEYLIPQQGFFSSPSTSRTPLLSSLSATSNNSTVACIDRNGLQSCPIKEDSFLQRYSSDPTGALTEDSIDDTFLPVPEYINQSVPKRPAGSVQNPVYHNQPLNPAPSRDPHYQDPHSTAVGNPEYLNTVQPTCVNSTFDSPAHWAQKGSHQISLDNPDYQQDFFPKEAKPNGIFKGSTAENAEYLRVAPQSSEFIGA

[8] = target: Follistatin-related protein 3 (Homo sapiens) (UniProt O95633); test: FSTL3 binders on small-molecule microarrays, primary screen, biochemical, small-molecule microarray, 635 nm fluorescence (AID 1105); settings: FSTL3 binding, higher = more signal;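 also: score merges emission near 667 nm and signal to noise per printed spot across three slides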
Sequence of Follistatin-related protein 3 (Homo sapiens) (O95633 whole entry, looked up): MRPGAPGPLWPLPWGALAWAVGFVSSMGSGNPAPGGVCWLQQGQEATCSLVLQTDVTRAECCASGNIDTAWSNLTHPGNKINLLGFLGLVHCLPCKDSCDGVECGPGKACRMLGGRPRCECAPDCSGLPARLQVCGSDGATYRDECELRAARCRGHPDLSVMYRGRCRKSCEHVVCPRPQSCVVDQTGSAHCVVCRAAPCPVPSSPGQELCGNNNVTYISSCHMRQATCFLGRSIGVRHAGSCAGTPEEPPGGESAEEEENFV

[9] = target: Dickkopf-related protein 1 (Homo sapiens) (UniProt O94907); test: DKK1 binders on small-molecule microarrays, primary screen, biochemical, small-molecule microarray, 635 nm fluorescence scan (AID 1106); settings: DKK1 binding, higher = more signal;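 also: score merges emission near 667 nm with signal to noise over three replicate slides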
Sequence of Dickkopf-related protein 1 (Homo sapiens) (O94907 whole entry, looked up): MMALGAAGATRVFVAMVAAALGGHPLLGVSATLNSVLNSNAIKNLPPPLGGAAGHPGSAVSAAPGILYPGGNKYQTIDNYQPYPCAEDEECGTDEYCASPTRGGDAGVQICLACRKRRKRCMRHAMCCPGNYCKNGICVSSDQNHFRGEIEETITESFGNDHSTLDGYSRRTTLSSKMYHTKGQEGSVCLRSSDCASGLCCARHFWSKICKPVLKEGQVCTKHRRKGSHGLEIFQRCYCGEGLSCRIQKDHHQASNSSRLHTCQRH

[10] = test system: Inhibin beta A chain (activin A); test: INHBA (activin A) binders on microarrays, primary screen, biochemical, small-molecule microarray, 635 nm fluorescence scan (AID 1107); settings: small-molecule microarray binding, higher = more signal;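 also: mouse activin A protein probed at 4.33 µg/mL on printed slides; score merges bound-protein fluorescence near 667 nm with spot signal-to-noise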
[11] = test system: Human papillomavirus type 1a protein E7 (residues 44-93); test: HPV1a E7 fragment binders on microarrays, primary screen, biochemical, small-molecule microarray, residues 44-93, 635 nm fluorescence (AID 1108); settings: small-molecule microarray binding, fluorescence 635 nm; higher = more signal;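 also: E7 fragment applied at 1 µg/mL in TBST for 1 h at 4 C; score combines spot fluorescence with its signal to noise ratio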
[12] = modulators of HCV replicon luciferase signal, primary screen, HCV replication inhibitor project, Huh7 cells, luciferase reporter (AID 1109); settings: 48 h, higher = more signal;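 also: huh7 hepatoma cells harbouring a luciferase neomycin HCV replicon reporter; luciferase luminescence as measure of HCV replicon replication; test concentration not given here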
[13] = target: Left-right determination factor 2 (Homo sapiens) (UniProt O00292); test: LEFTY2 binders on small-molecule microarrays, primary screen, biochemical, small-molecule microarray, 635 nm fluorescence scan (AID 1110); settings: LEFTY2 binding, higher = more signal
Sequence of Left-right determination factor 2 (Homo sapiens) (O00292 whole entry, looked up): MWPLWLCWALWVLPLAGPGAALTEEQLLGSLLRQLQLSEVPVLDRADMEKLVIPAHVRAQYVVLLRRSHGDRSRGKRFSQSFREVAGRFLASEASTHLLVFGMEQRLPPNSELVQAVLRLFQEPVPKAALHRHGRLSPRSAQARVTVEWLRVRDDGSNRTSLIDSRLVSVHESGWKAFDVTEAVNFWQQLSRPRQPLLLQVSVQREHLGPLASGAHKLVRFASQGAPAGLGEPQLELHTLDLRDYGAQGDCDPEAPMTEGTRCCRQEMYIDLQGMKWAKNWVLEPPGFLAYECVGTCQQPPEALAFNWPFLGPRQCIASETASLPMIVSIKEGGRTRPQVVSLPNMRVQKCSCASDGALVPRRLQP

[14] = target: Calmodulin-1 (Homo sapiens) (UniProt P0DP23); test: CALM1 binders on microarrays, EGTA buffer, profiling panel, biochemical, small-molecule microarray, Cy5-labelled CALM1 (AID 1111); settings: Cy5-CALM1 binding fluorescence, higher = more signal;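 also: labelled calmodulin applied in Tris saline Tween buffer holding calcium plus EGTA and DTT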
[15] = target: Calmodulin-1 (Homo sapiens) (UniProt P0DP23); test: calcium-bound CALM1 binders on microarrays, profiling panel, artefact control for SMM control-protein annotation, biochemical, small-molecule microarray, Cy5-labelled CALM1, plus calcium (AID 1112); settings: Cy5-CALM1 binding fluorescence, higher = more signal;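 also: score merges spot fluorescence with signal to noise from triplicate slides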
[16] = small-molecule microarray binders of probe aWnt5a, primary screen, biochemical, biotinylated probe, 635/667 nm fluorescence (AID 1113); settings: higher = more signal;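 also: score merges 667 nm fluorescence intensity with signal-to-noise per printed feature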
[17] = small-molecule microarray binders of probe aShh, primary screen, biochemical, biotinylated probe, 635/667 nm fluorescence (AID 1114); settings: higher = more signal;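 also: probe is biotin-labelled aShh protein from a stem cell growth factor screen; measures binding of labelled protein to compounds printed on the slide; score merges feature fluorescence at 667 nm with signal-to-noise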
[18] = small-molecule microarray binders of probe aNog, primary screen, biochemical, biotinylated probe, 635/667 nm fluorescence (AID 1115); settings: higher = more signal;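 also: probe is biotinylated aNog protein used at 0.15 µg/mL for 1 h at 4 C; z-score combines 667 nm fluorescence of each spot with its signal to noise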
[19] = target: Torsin-1A-interacting protein 1 (Homo sapiens) (UniProt Q5JTV8); test: LAP1 binders from COS7 cell lysate, primary screen, small-molecule microarray, 635/667 nm fluorescence (AID 1116); settings: COS7-hLAP1 lysate binding, 635 nm fluorescence, higher = more signal
Sequence of Torsin-1A-interacting protein 1 (Homo sapiens) (Q5JTV8 whole entry, looked up): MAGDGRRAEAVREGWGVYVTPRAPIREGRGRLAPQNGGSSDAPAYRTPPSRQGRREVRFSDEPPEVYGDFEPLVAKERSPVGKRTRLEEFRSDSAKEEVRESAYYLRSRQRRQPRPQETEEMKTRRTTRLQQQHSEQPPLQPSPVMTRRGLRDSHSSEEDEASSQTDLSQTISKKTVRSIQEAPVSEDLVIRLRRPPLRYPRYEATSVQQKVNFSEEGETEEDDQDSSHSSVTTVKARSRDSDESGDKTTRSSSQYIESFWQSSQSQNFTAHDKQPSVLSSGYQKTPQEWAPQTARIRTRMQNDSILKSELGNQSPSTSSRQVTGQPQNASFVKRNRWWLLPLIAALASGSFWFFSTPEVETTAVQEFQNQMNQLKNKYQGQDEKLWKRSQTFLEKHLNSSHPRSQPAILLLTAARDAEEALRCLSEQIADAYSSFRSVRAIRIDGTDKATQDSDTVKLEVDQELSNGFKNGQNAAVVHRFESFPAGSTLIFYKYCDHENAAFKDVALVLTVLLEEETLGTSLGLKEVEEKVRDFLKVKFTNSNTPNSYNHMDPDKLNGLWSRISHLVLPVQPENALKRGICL

[20] = target: Alpha-bungarotoxin (Bungarus multicinctus) (UniProt P60615); test: alpha-bungarotoxin binders on microarray, profiling panel, artefact control for SMM control protein annotation, biochemical, small-molecule microarray, Alexa647 label, 635/667 nm fluorescence (AID 1117); settings: alpha-BTX-A647 binding fluorescence, higher = more signal
Sequence of Alpha-bungarotoxin (Bungarus multicinctus) (P60615 whole entry, looked up): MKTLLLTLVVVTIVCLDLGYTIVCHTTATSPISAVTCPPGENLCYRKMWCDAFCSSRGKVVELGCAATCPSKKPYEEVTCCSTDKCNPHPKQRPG

| Compound | composite z-score [1] | composite z-score [2] | composite z-score [3] | z-score [4] | composite z-score [5] | composite z-score [6] | composite z-score [7] | composite z-score [8] | composite z-score [9] | composite z-score [10] | composite z-score [11] | z-score [12] | composite z-score [13] | composite z-score [14] | composite z-score [15] | composite z-score [16] | composite z-score [17] | composite z-score [18] | composite z-score [19] | composite z-score [20] |
| --- | --- | --- | --- | --- | --- | --- | --- | --- | --- | --- | --- | --- | --- | --- | --- | --- | --- | --- | --- | --- |
| O=C1C[C@@](C(=O)NC2CC2)(c2ccc([N+](=O)[O-])cc2)[C@@H](c2ccc(CO)cc2I)N1CC12CC3CC(CC(C3)C1)C2 | 0.841 | -0.0788 | -0.52 | -1.11 (inactive) | 1.23 | 0.968 | 0.282 | 0.991 | 0.266 | -0.22 | 1.37 | -3.45 | 0.672 | 0.266 | -0.151 | 0.0644 | 0.574 | -0.0719 | 0.626 | 0.905 |
| O=C(CS)NCCCCCCNC(=O)[C@@H]1C[C@@H]2C(=O)N[C@@H](Cc3ccccc3)C(=O)N2[C@@H]1c1ccc(O)cc1 | 1.6 | -0.0356 | 0.307 | -0.376 (inactive) | 1.03 | 1.32 | 0.411 | 1.19 | 1.18 | 0.617 | 1.45 | -0.144 | 0.621 | 2.31 | -0.23 | 0.0179 | -0.177 | -0.443 | 1 | 1.7 |
| C=CCC(OC(C)=O)[C@@H]1[C@@H](N(Cc2cccc3ccccc23)C(=O)c2ccc(C)cc2)c2cc(OCCCO)ccc2N1C(=O)c1ccc(-c2ccccc2)cc1 (stereo not given in full) | 0.451 | -0.0044 | 0.322 | -1.15 (inactive) | -0.162 | 0.0243 | 0.0513 | 0.268 | -0.133 | 1.08 | 0.479 | -0.852 | 0.111 | -0.355 | -0.065 | -0.135 | -0.273 | -0.241 | -0.144 | -0.218 |
| C=CC[C@]1(C(=O)O)N=C(c2ccc(OCCCO)cc2)O[C@H]1c1ccccc1N=[N+]=[N-] | 1.75 | 0.623 | 1.05 | -0.627 (inactive) | -0.103 | -0.335 | -0.18 | -0.214 | -0.651 | 1.43 | -0.914 | 1.65 | -0.753 | 1.74 | 0.768 | 0.055 | -0.0243 | -0.0069 | 1.45 | 0.0298 |
| CO[C@H]1COC(=O)CC=C[C@@H](C)COC(=O)[C@@H](C)NC(=O)CC=C[C@@H]1C | 1.35 | -0.954 | -1.84 | -2.81 (inactive) | 0.567 | 0.967 | 1.39 | 1.45 | 2.01 | -0.529 | -0.291 | 0.325 | 1.6 | -3.42 | -3.57 | -0.307 | 0.238 | -0.139 | -0.229 | -0.706 |
| Cc1ccc(S(=O)(=O)c2cc3oc2CC[C@@H](CO)NC(=O)N(C)Cc2cn(nn2)C[C@H](Cc2ccccc2)NC3=O)cc1 | 1.36 | -0.122 | -0.0291 | -0.0233 (inactive) | -0.0287 | 0.164 | -0.497 | -0.233 | -0.266 | -0.171 | -0.398 | -0.376 | -0.587 | 0.212 | 0.175 | -0.1 | 0.483 | 0.402 | 0.781 | 0.513 |
| O=C1C2C=CC(C(O)C#Cc3ccccc3)N(Nc3ccccc3)C2C(=O)N1c1ccccc1 (stereo not given) | 1.66 | -0.0212 | 0.498 | 0.287 (inactive) | -0.102 | -0.208 | -0.512 | -0.445 | -0.572 | 0.687 | -0.369 | -0.049 | -0.365 | 0.482 | 0.373 | -0.096 | -0.16 | 0.839 | 0.945 | 0.472 |
| O=C/C=C/c1ccc(/C=C/c2ccccc2)cc1 | -0.636 | -0.287 | 0.616 | -0.653 (inactive) | -0.77 | -0.386 | 0.193 | 0.233 | -0.278 | 1.47 | -1.48 | 0.783 | 0.0281 | -0.858 | -0.584 | -0.0585 | -0.0886 | -0.489 | 0.2 | 0.129 |
| C[C@@H]1C=CCC(=O)OC[C@H]2O[C@@H](C=C[C@@H]2O)[C@H](C)C=CCC(=O)OC[C@H]2O[C@H]1C=C[C@@H]2O | 0.489 | -0.384 | -1.67 | -2.62 (inactive) | 1.22 | 1.18 | 1.41 | 1.47 | 2.11 | 1.16 | 0.14 | -0.541 | 1.53 | -0.365 | -2.23 | 0.275 | 0.186 | 0.854 | 0.196 | -0.22 |
| COc1ccc(NN2C(C(O)c3cc(OC)c(OC)c(OC)c3)C=CC3C(=O)N(C4CCCCC4)C(=O)C32)cc1 (stereo not given) | 0.573 | 1.16 | 1.31 | -0.617 (inactive) | 0.672 | 1.04 | -0.187 | 0.563 | -0.61 | 0.973 | 1.22 | -1.92 | -0.346 | 1.58 | 0.509 | 0.114 | -0.226 | 0.273 | 0.479 | 1.96 |
| CO[C@H]1COC(=O)[C@@H](C)COC(=O)[C@H](Cc2ccccc2)NC(=O)CC=C[C@H]1C | 0.7 | -0.416 | -1.09 | -0.776 (inactive) | 0.457 | 0.0364 | 1.04 | 1.06 | 1.5 | 1.15 | 0.334 | -0.082 | 0.726 | -1.69 | -1.8 | -0.135 | -0.143 | -0.454 | -0.115 | 0.0209 |
